The values below come from PubChem BioAssay AID489028 (Sanford-Burnham Center for Chemical Genomics, 2010).

Out of some 10,000 compounds screened, about 5,600 (56%) were called active. The set was probably picked from earlier hits. Only a sample is shown. Unmarked numbers belong to inactive results. No stated cut-off is given here; in the data, active means inhibition above about 40%; inactive means the rest.

The target of this test is Protein Mdm4 (Homo sapiens) + E3 ubiquitin-protein ligase Mdm2 (Homo sapiens) (UniProt O15151+Q00987). Description: inhibition of human Mdm2/MdmX pairing – luminescence, single concentration, confirmation (AID 489028). Particulars: Mdm2-MdmX binding, luminescent assay; at 8 µM; hits give high values.
Chain of Protein Mdm4 (Homo sapiens) + E3 ubiquitin-protein ligase Mdm2 (Homo sapiens) (O15151 whole entry, looked up): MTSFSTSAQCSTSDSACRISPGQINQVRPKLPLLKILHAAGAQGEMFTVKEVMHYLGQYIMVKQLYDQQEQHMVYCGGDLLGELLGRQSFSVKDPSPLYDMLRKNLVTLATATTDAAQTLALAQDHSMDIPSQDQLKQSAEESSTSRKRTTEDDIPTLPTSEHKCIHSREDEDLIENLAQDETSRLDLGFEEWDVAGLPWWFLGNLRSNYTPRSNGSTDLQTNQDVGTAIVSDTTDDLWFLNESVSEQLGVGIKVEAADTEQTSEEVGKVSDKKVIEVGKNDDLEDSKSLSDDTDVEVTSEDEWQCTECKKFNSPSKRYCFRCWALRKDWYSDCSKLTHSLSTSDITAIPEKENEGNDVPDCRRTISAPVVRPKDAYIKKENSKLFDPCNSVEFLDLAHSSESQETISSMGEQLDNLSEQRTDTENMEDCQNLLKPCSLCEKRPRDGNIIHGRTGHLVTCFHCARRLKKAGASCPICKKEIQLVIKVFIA
Chain of Protein Mdm4 (Homo sapiens) + E3 ubiquitin-protein ligase Mdm2 (Homo sapiens) (Q00987 whole entry, looked up): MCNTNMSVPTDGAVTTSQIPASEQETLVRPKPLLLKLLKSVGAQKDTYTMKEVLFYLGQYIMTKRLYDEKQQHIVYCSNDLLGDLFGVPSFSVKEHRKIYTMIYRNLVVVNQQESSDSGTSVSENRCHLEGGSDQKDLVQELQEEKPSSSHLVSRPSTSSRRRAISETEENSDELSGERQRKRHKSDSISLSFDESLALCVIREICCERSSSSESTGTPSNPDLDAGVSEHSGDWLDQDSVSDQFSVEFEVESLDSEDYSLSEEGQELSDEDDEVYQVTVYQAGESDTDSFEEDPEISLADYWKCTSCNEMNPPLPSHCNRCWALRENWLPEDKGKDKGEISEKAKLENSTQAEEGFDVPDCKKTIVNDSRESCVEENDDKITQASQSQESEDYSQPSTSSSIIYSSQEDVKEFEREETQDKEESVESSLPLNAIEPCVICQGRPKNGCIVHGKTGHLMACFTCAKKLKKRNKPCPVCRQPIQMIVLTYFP
On to `Oc1c(Br)cccc1/C=N/Nc1c(F)c(F)c(F)c(F)c1F`, for which the inhibition was 58.2% (active).

Consider `COc1ccc(C2CC(c3cccs3)=NN2c2nc(C)c(C(C)=O)s2)cc1OC` (stereo unspecified), for which the inhibition was 25.1%.

Take `O=C(CCCN1C(=O)/C(=C\c2ccccc2)SC1=S)Nc1ccccc1O`: the inhibition is 69.7% (active).

Take `O=C(Nc1cccc(C(F)(F)F)c1)c1ccc(N2CCNCC2)c([N+](=O)[O-])c1`: the inhibition is 8.6%.

As to `COc1cc2c(cc1NC(=O)COC(=O)/C=C/c1ccccc1)oc1ccccc12`, the inhibition was -6.7%.

On to `Cc1c(Cl)c([N+](=O)[O-])nn1Cc1ccc(C(=O)N/N=C\c2cc(Cl)ccc2O)o1`, for which the inhibition is 75% (active).

`CC1=CC(C)(C)Nc2ccc(OC(=O)CN3C(=O)C4CCCCC4C3=O)cc21` (stereo unspecified): the inhibition was 9.75%.

With `Cc1cccc(NC(=S)NCc2ccc3[nH]c4c(c3c2)CCCC4)c1`, the inhibition is 10.7%.

On to `COc1cccc2cc(C(N)=O)/c(=N\NC(=O)c3ccccc3)oc12`, for which the inhibition is 44% (active).

As for `CCCC(=O)Nc1nc2ccc(NC(=O)c3cccnc3)cc2s1`, the inhibition is 48.4% (active).

Take `O=C(/C=C/Sc1ncn[nH]1)c1ccc(Cl)cc1`: the inhibition is 80.4% (active).

For `Cc1c(C(=O)Nc2cccc(Cl)c2)cn2c(nc3ccccc32)c1C#N`, the inhibition is 9.95%.

In the case of `O=C(CC(O)(C(F)(F)F)C(F)(F)F)Nc1ccc(Cl)c(Cl)c1`, the inhibition is 95.7% (active).

Regarding `COC(=O)C1=CN(C)C=C(C(=O)OC)C1c1ccc(Cl)cc1Cl`, the inhibition is 3.05%.

Regarding `Cc1oc2c(c1C(=O)N1CCOCC1)C(=O)c1ccccc1C2=O`, the inhibition is 62.5% (active).

With `Cc1nn(-c2ccccc2)c2sc(C(=O)N(Cc3ccco3)C(C)C(=O)NC(C)(C)C)cc12` (stereo unspecified), the inhibition was 12.8%.

As to `CC(C)n1cnc2c(Nc3cccc(Cl)c3)nc(N(CCO)CCCO)nc21`, the inhibition is 60.8% (active).

In the case of `COc1ccc(-c2nn(C)c(=O)c3ccccc23)cc1NC(=O)COc1ccccc1`, the inhibition was 41.5% (active).

For the molecule `O=C1/C(=C\c2ccccc2Cl)SC(=S)N1CCC(=O)N1CCCc2ccccc21`, the inhibition is 60.8% (active).

Turning to `Cc1cccc(-c2nc3ccc(C(=O)NCCN4CCN(C)CC4)cc3nc2-c2cccc(C)c2)c1`, the inhibition is 28.6%.

Consider `Cc1ccc(Nc2cc(=O)n(C3CCCCC3)c(=O)[nH]2)cc1C`, for which the inhibition is 19.4%.

Turning to `C[C@@H]1C[C@@H]2O[C@H]2/C=C\C=C\C(=O)Cc2c(Cl)c(O)cc(O)c2C(=O)O1`, the inhibition is 54.2% (active).

`Cc1cc(C)c2c(-c3ccc(F)cc3)c(C#N)c(=O)n(C)c2n1`: the inhibition is 12%.

As for `COc1ccc(/C=C/C(=O)Nc2ccc(C34CC5CC(CC(O)(C5)C3)C4)cc2)cc1OC`, the inhibition was 36.9%.

With `CCCCCCCCCCOC(=O)Cn1c(COc2cccc(OC)c2)[n+](C)c2ccccc21`, the inhibition was 53% (active).

`COc1ccc(-c2n[nH]c(C)c2-c2ccc(OC)c(OC)c2)c(O)c1`: the inhibition is 50.9% (active).

On to `Cc1ccc(Cc2cnc(NC(=O)/C(C#N)=C/c3ccc(-c4cccc([N+](=O)[O-])c4)o3)s2)cc1`, for which the inhibition was 6.4%.

In the case of `NC(N)=N/N=C/c1ccc(OCc2ccc(Cl)cc2Cl)cc1`, the inhibition is 99.7% (active).

As for `Cc1cccc(NC(=O)Nc2cccc(Oc3c(F)c(F)c(F)c(F)c3F)c2)c1`, the inhibition is 73% (active).

As for `O=C(CCn1c(=S)[nH]c2cc3c(cc2c1=O)OCO3)NCc1ccc(Cl)cc1`, the inhibition is 5.65%.

Regarding `COc1ccc2cc1Oc1ccc(cc1)C[C@H]1c3cc(c(OC)cc3CCN1C)Oc1c(O)c(OC)cc3c1[C@H](C2)N(C)CC3`, the inhibition is 100% (active).

As to `COc1cccc(/C=N/Nc2cc(C)nc(-c3ccccc3O)n2)c1O`, the inhibition was 93.8% (active).

For `CCCCCCc1cc2cc(-c3nnc(-c4ccccc4)o3)c(=O)oc2cc1O`, the inhibition is 0.95%.

For the molecule `CNC[C@H](CC1CCCCC1)NC[C@H](NCCC1CCCC1)[C@H](C)O`, the inhibition is 77% (active).

Take `CCOC(=O)/C(=C\c1ccc([N+](=O)[O-])cc1)C(=O)c1cc(C(C)=O)c(Nc2ccccc2)s1`: the inhibition is 99.6% (active).

On to `COc1cccc(CNC(=O)Cc2csc(Nc3nc(=S)[nH]c4ccccc34)n2)c1`, for which the inhibition was 15.8%.

As for `Cc1cccn2c(=O)c3cc(C(=O)NCCN4CCOCC4)c(=N)n(Cc4cccnc4)c3nc12`, the inhibition was 49.2% (active).

In the case of `Cc1cccc(NS(=O)(=O)c2ccc(-c3cnc(C4CC4)o3)cc2)c1`, the inhibition was 47% (active).

Consider `Cc1ccccc1NC(=O)CSc1nc2ccc(Nc3nc(N4CCOCC4)nc(N4CCOCC4)n3)cc2s1`, for which the inhibition is 35.7%.

Turning to `COc1ccc(C(=O)/C=C/Nc2ccccn2)cc1`, the inhibition was 25.4%.

Turning to `CCN(CC)c1ccc(/C=N/NC(=O)c2cnccn2)c(O)c1`, the inhibition was 79% (active).

In the case of `O=C(Nc1cccc(-c2cccc(Cl)c2)c1)C1CCN(C2CCC2)CC1`, the inhibition is 31.5%.

Turning to `CN1CCN(CCCNC(=O)c2ccc(/C=C3\Oc4ccccc4N(Cc4ccc(Cl)cc4)C3=O)cc2)CC1`, the inhibition is 55% (active).

Regarding `Clc1ccc2c(c1)C1=C(C(c3ccncc3)O2)C(c2ccc(Br)cc2)n2ncnc2N1` (stereo unspecified), the inhibition was 25.8%.

Consider `Cc1c(NC(=O)CSc2cccc3cccnc23)c(=O)n(-c2ccccc2)n1C`, for which the inhibition was 10.3%.

On to `Oc1c(Cl)cc(Cl)c(Cl)c1Cc1c(O)c(Cl)cc(Cl)c1Cl`, for which the inhibition is 90.5% (active).

On to `CC[C@H]1CN2CCc3cc(OC)c(OC)cc3[C@@H]2C[C@@H]1C[C@H]1NCCc2cc(OC)c(OC)cc21`, for which the inhibition was 99.8% (active).

For the molecule `COc1ccc(CNC(=O)C[C@H]2C[C@H](C(=O)N3CCOCC3)[C@@]3(CCC4CCCC4)c4[nH]c5ccc(Cl)cc5c4CCN3C2=O)cc1OC`, the inhibition was 49.1% (active).

For the molecule `CCOC(=O)c1c(-c2cccc(C)c2)csc1NC(=O)c1c(-c2ccccc2)noc1C`, the inhibition was 92.6% (active).

On to `O=C(CCCN1C(=O)/C(=C/c2cccs2)SC1=S)Nc1ccc(O)cc1`, for which the inhibition is 61.5% (active).

Consider `CSc1nc(N(C)NC(=O)c2cccc(C)c2)c2ccccc2n1`, for which the inhibition was 57.7% (active).

Take `CCCC[C@@H]1CN=C(N)N1CCc1cc(C(F)(F)F)cc(C(F)(F)F)c1`: the inhibition was 32.2%.

Turning to `O=C(NC(=O)c1ccccc1N1CCCCC1)Nc1ccc(Br)cc1`, the inhibition was 54.9% (active).

Regarding `O=C(/C=C/c1ccc(OCc2c(F)cccc2Cl)cc1)N1CCOCC1`, the inhibition is 66.7% (active).

As to `CCOC(=O)c1ccc(NC(=O)c2nc[nH]c2C(=O)N[C@@H](CCCCNC(=O)OC(C)(C)C)C(=O)OC(C)(C)C)cc1`, the inhibition is 19.6%.

With `COc1cc(/C=N/NC(=O)Nc2ccccc2)ccc1OCCOc1ccccc1C`, the inhibition was 72.8% (active).

Regarding `Cc1[nH]nc(-c2ccc(OCc3cnn(-c4ccccc4)c3)cc2O)c1Oc1ccc(Cl)cc1`, the inhibition was 25.5%.

With `O=C(N/N=C\c1cc2c(cc1Cl)OCO2)c1ccc(Br)s1`, the inhibition is 57.1% (active).

As to `CC1=C(C)CC(C(=O)NNC(=O)c2ccccc2O)C(C(=O)O)C1` (stereo unspecified), the inhibition is 38.8%.

Take `Cc1cc(C(=O)COc2ccccc2[N+](=O)[O-])c(C)n1-c1cccc(S(=O)(=O)N2CCOCC2)c1`: the inhibition was 58.5% (active).

As for `Cc1ccc(OCC(O)CN2CCN(CC(O)COc3ccc(C)cc3Cl)CC2)c(Cl)c1` (stereo unspecified), the inhibition is 35.6%.

Turning to `CC(=O)c1ccc(Oc2cc(C)nc(-n3nc(C)cc3C)n2)cc1`, the inhibition was 51.8% (active).

Consider `C=CCSc1nsc(NC(=O)Nc2cccc(C(C)=O)c2)n1`, for which the inhibition was 66.8% (active).

For the molecule `C/C(=N\N=C(N)N)c1ccc(Cl)cc1`, the inhibition is 23%.

Regarding `CC(=O)Nc1ccc(NC(=O)C2CCCN(S(=O)(=O)c3ccc(Cl)cc3)C2)cc1` (stereo unspecified), the inhibition is 3.65%.

With `CC(C)(C)OC(=O)NNc1c2ccccc2nc2ccccc12`, the inhibition was 21.1%.

`CC(Nc1nc(C(F)(F)F)nc2ccccc12)c1cccs1` (stereo unspecified): the inhibition was 50.4% (active).

With `CCOC(=O)Nc1ccc2c(c1)N(C(=O)CCCl)c1ccccc1[S@]2=O`, the inhibition is 41.2% (active).

`COc1cc(NC(=O)c2[nH]cnc2C(N)=O)cc(C(=O)Nc2cccc(C(F)(F)F)c2)c1`: the inhibition was 63.5% (active).

`COc1ccccc1N1CCN(c2ncnc3sc(C)c(-c4ccccc4)c23)CC1`: the inhibition was 25.6%.

For the molecule `O=c1[nH]c(CCl)nc2cc(-c3ccc(Cl)cc3)sc12`, the inhibition is 7.45%.

As for `COc1cc(N=Cc2c(O)[nH]c3ccccc23)cc(OC)c1OC`, the inhibition was 73.8% (active).

For the molecule `CCc1nc(C)cn1S(=O)(=O)c1cc([N+](=O)[O-])ccc1Cl`, the inhibition is 50.9% (active).

Take `CCc1ccc2c(c1)C1(NN=C(c3ccccc3)S1)C(=O)N2` (stereo unspecified): the inhibition was 53.1% (active).

Take `O=S(=O)([N-]c1nc2ccccc2nc1-[n+]1ccc(Cc2ccccc2)cc1)c1ccc(Br)s1`: the inhibition was 60% (active).

For the molecule `Nc1nonc1-c1nc2ccccc2n1Cc1ccc(F)cc1`, the inhibition was 63.5% (active).

In the case of `CN(c1ccccc1)S(=O)(=O)c1cc(C(=O)N2CCN(c3ncccn3)CC2)ccc1Cl`, the inhibition is 50.1% (active).

As to `Cc1cc(C)c2[nH]c(=O)c(CN(Cc3ccccc3)C(=S)NCCCN(C)C)cc2c1`, the inhibition is 37%.

With `CC1CCN(C(=O)c2ccc(S(=O)(=O)Cc3cc(F)ccc3F)c([N+](=O)[O-])c2)CC1`, the inhibition is 64% (active).

For `O=C(NCC#CCSc1nnc(-c2cccc3ccccc23)o1)c1cccs1`, the inhibition was 83.7% (active).

As to `Cc1ccc2[nH]c(=O)c(CN(CCCN(C)C)C(=O)Nc3cccc(Cl)c3)cc2c1`, the inhibition is 44.1% (active).
